Laboratory results: PubChem BioAssay AID720697 (Broad Institute, 2013)
Results with a measured potency or affinity are listed apart. Records with an inconclusive call do not appear. Calls of active or inactive are those of the source.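 How the source made its calls: active means signal loss with fitted half-maximal concentration at or below twice the top valid tested dose in every test run; inconclusive means runs disagree, flat 30 to 70% signal loss, or poor fit; inactive means all runs flat, opposite direction, or potency beyond limit.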

Assay: general mammalian cell viability loss – inhibitor set, cherry-pick, set 2, cytotoxicity control for miR-122 modulator project, dose response (AID 720697);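 further: 0% = median of neutral control wells and -100% = MG132 positive control wells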
Details: HEK293T viability, CellTiter-Glo luminescence, 48 h; series mostly up to 26 µM

| SMILES | outcome | activity change, negative = cytotoxicity |
| --- | --- | --- |
| C[C@@H]1CN([C@H](C)CO)S(=O)(=O)c2ccc(C3=CCCCC3)cc2O[C@@H]1CN(C)C(=O)Nc1ccc2c(c1)OCO2 | inactive | – |
| CC(C)CC#Cc1ccc([C@H]2[C@@H](CO)N3CCCCN(S(=O)(=O)Cc4ccccc4)C[C@H]23)cc1 | inactive | – |
| CN1C(=O)c2cc(NC(=O)Nc3ccc(Cl)cc3)ccc2OC[C@@H]2O[C@@H](CC(=O)NCCN3CCCCC3)CC[C@H]21 | inactive | – |
| CN1C(=O)c2cc(NC(=O)c3cc(F)cc(F)c3)ccc2OC[C@@H]2O[C@@H](CC(=O)O)CC[C@@H]21 | inactive | – |
| CC(C)C(=O)Nc1ccc2c(c1)C(=O)N(C)[C@H]1CC[C@@H](CC(=O)NCCCN(C)C)O[C@H]1CO2 | inactive | – |
| COc1ccc2[nH]c(=O)c(COC(=O)c3ccco3)cc2c1 | inactive | – |
| Cc1ccccc1NC(=O)Nc1ccc2c(c1)C(=O)N(C)[C@H]1CC[C@@H](CC(=O)O)O[C@H]1CO2 | inactive | – |
| CN1C(=O)c2cc(NC(=O)Nc3ccccc3F)ccc2OC[C@@H]2O[C@@H](CC(=O)NCc3ccc(-c4ccccc4)cc3)CC[C@@H]21 | inactive | – |
| OCc1ccc(-c2nn(Cc3ccccc3)c3ccccc23)o1 | inactive | – |
| NS(=O)(=O)c1ccc(Nc2nc(-c3cccnc3)cs2)cc1 | – | 34% [at 6 µM] (inactive) |
| CCCNC(=O)C[C@H]1CC[C@@H]2[C@H](COc3ccc(NS(=O)(=O)c4ccccc4C)cc3C(=O)N2C)O1 | inactive | – |
| COCCNC(=O)C[C@@H]1CC[C@@H]2[C@H](COc3ccc(NS(=O)(=O)c4ccc(Cl)cc4)cc3C(=O)N2C)O1 | inactive | – |
| CN1C(=O)c2cc(NS(=O)(=O)c3cccc(F)c3)ccc2OC[C@H]2O[C@@H](CC(=O)NCCN3CCCCC3)CC[C@H]21 | inactive | – |
| Cc1ccccc1NC(=O)Nc1ccc2c(c1)C(=O)N(C)[C@@H]1CC[C@H](CC(=O)NCC3CC3)O[C@@H]1CO2 | inactive | – |
| CN1C(=O)c2cc(NC(=O)c3ccccc3F)ccc2OC[C@H]2O[C@H](CC(=O)NCc3ccc4c(c3)OCO4)CC[C@@H]21 | inactive | – |
| COc1ccc(NC(=O)N(C)C[C@@H]2Oc3cc(C#CCC(C)C)ccc3S(=O)(=O)N([C@@H](C)CO)C[C@@H]2C)cc1 | inactive | – |
| CCCNC(=O)C[C@@H]1CC[C@@H]2[C@@H](COc3ccc(NC(=O)Nc4ccccc4F)cc3C(=O)N2C)O1 | inactive | – |
| COC(=O)C[C@H]1CC[C@H]2[C@H](COc3ccc(NS(=O)(=O)c4ccc(F)cc4)cc3C(=O)N2C)O1 | inactive | – |
| COc1ccc(-c2cc(-c3nc4ccccn4c3NCc3ccccc3)ccc2OC)cc1 | inactive | – |
| C[C@@H]1CN([C@@H](C)CO)S(=O)(=O)c2ccc(C3=CCCCC3)cc2O[C@@H]1CN(C)C(=O)Cc1ccncc1 | inactive | – |

| SMILES | outcome | activity change, negative = cytotoxicity |
| --- | --- | --- |
| CCOC(=O)CSc1nnnn1-c1cccc2ccccc12 | inactive | – |
| CCN(C[C@H]1N[C@@H](CO)[C@@H]1c1ccc(C2=CCCC2)cc1)C(=O)c1cccnc1 | inactive | – |
| Cc1ccccc1NCN1C(=O)C2C3C=CC(C3)C2C1=O (centres undefined) | inactive | – |
| CN1C(=O)c2cc(NC(=O)c3cccc(F)c3)ccc2OC[C@H]2O[C@@H](CC(=O)O)CC[C@@H]21 | inactive | – |
| CO[C@H]1CN(C)C(=O)c2cc(NC(C)=O)ccc2OC[C@@H](C)N(C(=O)c2ccccn2)C[C@H]1C | inactive | – |
| CC(C)CC#Cc1ccc2c(c1)O[C@H](CN(C)C(=O)c1cnccn1)[C@H](C)CN([C@@H](C)CO)S2(=O)=O | inactive | – |
| COc1cccc(C(=O)N2C[C@H]3[C@@H](c4ccccc42)[C@H](CO)N3C(C)=O)c1 | inactive | – |
| Cc1ccccc1-c1nc(CN2CCCC(C(=O)NCCCN3CCOCC3)C2)c(C)o1 (centres undefined) | inactive | – |
| CN1C(=O)c2cc(NC(=O)c3ccc(C(F)(F)F)cc3)ccc2OC[C@H]2O[C@H](CC(=O)NCc3ccc4c(c3)OCO4)CC[C@@H]21 | inactive | – |
| CC(C)N(C[C@H]1[C@H](c2ccccc2)[C@@H](CO)N1S(C)(=O)=O)C(=O)CN(C)C | inactive | – |
| CN1C[C@@H]2[C@H](c3ccccc31)[C@@H](CO)N2C(=O)Nc1ccccc1 | inactive | – |
| COc1ccc2[nH]c(C(=O)O)c(NS(=O)(=O)c3ccc(Cl)s3)c2c1 | inactive | – |
| CCC(=O)N(C)C[C@H]1Oc2cc(C#Cc3ccccc3)ccc2S(=O)(=O)N([C@H](C)CO)C[C@H]1C | inactive | – |
| c1cnc(N2CCN(Cc3c[nH]c4ccccc34)CC2)nc1 | inactive | – |
| CNC(=O)C[C@H]1CC[C@@H]2[C@H](COc3ccc(NC(=O)Nc4ccccc4OC)cc3C(=O)N2C)O1 | inactive | – |
| C[C@H](CO)N1C[C@H](C)[C@@H](CN(C)Cc2ccc(C(F)(F)F)cc2)Oc2ccc(NS(=O)(=O)c3ccc(Cl)cc3)cc2CC1=O | inactive | – |
| CNC[C@@H]1Oc2cc(C#Cc3cccc(OC)c3)ccc2S(=O)(=O)N([C@@H](C)CO)C[C@@H]1C | inactive | – |
| O=C(Nc1ccccc1)N1C[C@@H]2[C@H](c3ccccc31)[C@H](CO)N2C(=O)c1ccncc1 | inactive | – |
| O=C(Nc1ccc(CN2CCOCC2)cc1)c1ccc(-c2ccc(Cl)cc2Cl)o1 | inactive | – |
